Measurements as given in PubChem BioAssay.
Activity calls are given as the source filed them. Unless noted, no rule for the calls is given here.

Assays:
[1] = resazurin metabolic signal in HepG2 cells – cell-based, resazurin fluorescence, 24 h, PK04 Diversity Set, profiling panel (AID 1172); settings: HepG2 viability, higher = more signal
[2] = budding yeast growth changes without added modifier – OD600, strain BY4716, 24 h, basal condition, primary screen (AID 1173); settings: S. cerevisiae BY4716 growth, OD600, 24 h; higher = more signal, called active from +8 up or from −8 down
[3] = viability profiling in MM1S myeloma cells – cell-based, resazurin fluorescence, basal, 24 h, PK04 Diversity Set, profiling panel (AID 1174); settings: higher = more signal, called active from +8 up or from −8 down;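 also: MM1S multiple myeloma cell line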
[4] = target: Dihydroorotate dehydrogenase (quinone), mitochondrial (Plasmodium falciparum (isolate 3D7)) (UniProt Q08210); assay: inhibition of P. falciparum DHODH – biochemical, C-terminal His tag, absorbance 600 nm, primary screen (AID 1175); settings: PfDHODH enzyme, DCIP absorbance 600 nm; higher = more signal, called active from +8 up or from −8 down;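 also: recombinant parasite enzyme with a five histidine tag at its C terminus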
[5] = growth modulation of vineyard yeast isolate – strain RM11-1a, OD600, basal, 24 h, primary screen (AID 1177);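 also: cultures grown under basal conditions with no added stressor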; settings: S. cerevisiae RM11-1a growth, OD600, 24 h; higher = more signal, called active from +8 up or from −8 down
[6] = growth of efflux-deficient E. coli DRC39 – strain DRC39, OD650, 24 h, E. coli filamentation inducers, primary screen (AID 1178);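 also: growth measured as culture turbidity by optical density at 650 nm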; settings: E. coli DRC39 acrAB, higher = more signal, called active from +8 up or from −8 down
[7] = growth of efflux-deficient E. coli DRC39 – strain DRC39, OD650, 48 h, E. coli filamentation inducers, primary screen (AID 1179);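 also: screen aims at cell division blockers that make cells filament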; settings: E. coli DRC39 delta-acrAB growth, higher = more signal, called active from +8 up or from −8 down
[8] = viability profiling in RPMI8226 myeloma cells – cell-based, resazurin fluorescence, basal, 24 h, PK04 Diversity Set, profiling panel (AID 1180); settings: higher = more signal;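 also: RPMI8826 multiple myeloma cell line at 5000 cells per well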
[9] = target: E3 ubiquitin-protein ligase XIAP (Homo sapiens) (UniProt P98170); assay: small molecules binding XIAP protein – biophysical, small-molecule microarray, fluorescence 635 nm, primary screen (AID 1181); settings: higher = more signal;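 also: score merges 667 nm emission and signal to noise over triplicate slides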
[10] = system: XIP peptide (Xip251-270) binding; assay: XIP fragment 251-270 binding compounds – biochemical, small-molecule microarray, fluorescence 635/667 nm, 0.1 µg/mL protein, primary screen (AID 1182); settings: fluorescent protein binding, 635 nm, higher = more signal, called active from +8 up or from −8 down
XIP peptide (Xip251-270) = assay: compounds binding XIP fragment 251-270 – biochemical, small-molecule microarray, fluorescence 635/667 nm, 0.5 µg/mL protein, primary screen (AID 1183); settings: fluorescence 635 nm, higher = more signal
[11] = blood-stage malaria parasite viability loss – strain 3D7, DAPI fluorescence, 100 nL, primary screen (AID 1184);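 also: parasites grown inside human red blood cells in medium with human serum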; settings: P. falciparum 3D7 growth, 3 d, higher = more signal
[12] = target: Homeobox protein Hox-A13 (Mus musculus) (UniProt Q62424); assay: disruptors of Hoxa13 oligonucleotide interaction – biochemical, fluorescence polarization, labeled oligonucleotide, primary screen (AID 1185); settings: Hoxa13:DNA binding, 15 min, higher = more signal, called active from +8 up or from −8 down
[13] = blockers of DNA damage checkpoint Chk1 activation – imaging, HeLa, hydroxyurea, phospho-Chk1 antibody, percent positive cells, primary screen (AID 1186); settings: hydroxyurea-induced phospho-Chk1 immunofluorescence imaging, higher = more signal
[14] = blockers of DNA damage checkpoint Chk1 activation – imaging, HeLa, hydroxyurea, phospho-Chk1 nuclear intensity, primary screen (AID 1187); settings: hydroxyurea-induced phospho-Chk1 immunofluorescence imaging, higher = more signal

Chain of E3 ubiquitin-protein ligase XIAP (Homo sapiens) (P98170 whole entry, looked up, the tested form may be a part): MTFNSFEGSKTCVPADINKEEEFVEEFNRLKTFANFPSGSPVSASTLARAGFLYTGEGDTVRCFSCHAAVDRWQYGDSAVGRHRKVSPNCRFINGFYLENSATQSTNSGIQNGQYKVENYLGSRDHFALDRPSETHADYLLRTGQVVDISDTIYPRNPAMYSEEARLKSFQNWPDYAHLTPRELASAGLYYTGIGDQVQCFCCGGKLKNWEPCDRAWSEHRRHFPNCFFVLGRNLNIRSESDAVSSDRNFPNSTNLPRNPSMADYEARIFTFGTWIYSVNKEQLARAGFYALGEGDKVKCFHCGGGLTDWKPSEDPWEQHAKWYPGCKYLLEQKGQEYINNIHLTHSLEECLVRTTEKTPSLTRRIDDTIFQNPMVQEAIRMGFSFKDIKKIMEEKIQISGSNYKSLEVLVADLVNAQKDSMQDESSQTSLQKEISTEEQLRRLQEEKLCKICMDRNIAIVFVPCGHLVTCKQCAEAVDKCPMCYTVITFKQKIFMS
Chain of Homeobox protein Hox-A13 (Mus musculus) (Q62424 whole entry, looked up): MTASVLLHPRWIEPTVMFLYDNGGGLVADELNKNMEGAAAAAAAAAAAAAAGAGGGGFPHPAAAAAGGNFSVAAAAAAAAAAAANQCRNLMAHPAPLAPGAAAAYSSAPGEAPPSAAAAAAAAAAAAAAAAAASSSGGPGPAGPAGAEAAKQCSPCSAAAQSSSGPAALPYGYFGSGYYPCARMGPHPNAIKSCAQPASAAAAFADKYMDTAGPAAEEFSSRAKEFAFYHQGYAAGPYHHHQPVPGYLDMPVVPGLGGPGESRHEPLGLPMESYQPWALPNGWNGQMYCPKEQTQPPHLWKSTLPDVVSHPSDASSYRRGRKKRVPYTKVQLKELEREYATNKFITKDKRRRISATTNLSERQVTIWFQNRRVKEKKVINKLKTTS
Chain of Dihydroorotate dehydrogenase (quinone), mitochondrial (Plasmodium falciparum (isolate 3D7)) (Q08210 whole entry, looked up): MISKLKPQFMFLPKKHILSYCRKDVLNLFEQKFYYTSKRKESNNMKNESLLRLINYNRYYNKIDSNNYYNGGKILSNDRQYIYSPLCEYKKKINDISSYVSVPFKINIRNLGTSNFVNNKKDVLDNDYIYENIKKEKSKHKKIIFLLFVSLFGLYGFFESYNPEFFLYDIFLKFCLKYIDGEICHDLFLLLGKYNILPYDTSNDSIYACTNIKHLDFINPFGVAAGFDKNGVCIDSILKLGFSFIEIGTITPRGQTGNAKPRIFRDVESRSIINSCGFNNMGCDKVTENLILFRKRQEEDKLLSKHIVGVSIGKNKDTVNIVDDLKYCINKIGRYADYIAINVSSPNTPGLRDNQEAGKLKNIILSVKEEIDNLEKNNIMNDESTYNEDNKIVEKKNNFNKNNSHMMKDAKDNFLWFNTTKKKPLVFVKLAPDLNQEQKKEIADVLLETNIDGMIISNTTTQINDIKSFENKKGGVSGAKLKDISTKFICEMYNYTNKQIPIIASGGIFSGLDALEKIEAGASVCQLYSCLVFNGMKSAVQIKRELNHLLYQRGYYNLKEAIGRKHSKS

C=CC(=O)O[C@@H](Cc1ccccc1)[C@H]1C2C=CCCC=C2CN1Cc1cccc(Cl)c1 (stereo not given in full)
z-score [1]: 1.36 | z-score [2]: -2.29 (inactive) | z-score [3]: 0.399 (inactive) | composite z-score [4]: 0.566 (inactive) | z-score [5]: -0.718 (inactive) | z-score [6]: 2.63 (inactive) | z-score [7]: 0.338 (inactive) | z-score [8]: 1.26 | composite z-score [9]: 0.348 | composite z-score [10]: -0.244 (inactive) | composite z-score (XIP peptide (Xip251-270)): -2.01 | z-score [11]: -0.0093 | z-score [12]: -3.7 (inactive) | z-score [13]: 0.171 (inactive) | z-score [14]: 0.304 (inactive)

C=CCNC(=O)[C@@H]1[C@H]2C(=O)O[C@H](c3ccccc3)[C@H](c3ccccc3)N2[C@H](c2ccc(OCCO)cc2)[C@@]12C(=O)N(C(=O)OCCOC)c1ccc(C#CC3(O)CCCCCC3)cc12
z-score [1]: 0.14 | z-score [2]: -0.985 (inactive) | z-score [3]: 0.39 (inactive) | composite z-score [4]: -1.57 (inactive) | z-score [5]: 0.442 (inactive) | z-score [6]: 0.862 (inactive) | z-score [7]: 0.351 (inactive) | z-score [8]: 0.239 | composite z-score [9]: 0.276 | composite z-score [10]: 0.87 (inactive) | composite z-score (XIP peptide (Xip251-270)): 0.675 | z-score [11]: -2.33 | z-score [12]: 2.65 (inactive) | z-score [13]: -0.0211 (inactive) | z-score [14]: 0.0364 (inactive)

CCCCCCc1nc(C2CC2)c(C)c2c1[Si](C(C)C)(C(C)C)OC2
z-score [1]: 0.252 | z-score [2]: -0.875 (inactive) | z-score [3]: 1.47 (inactive) | composite z-score [4]: -3.54 (inactive) | z-score [5]: -2.89 (inactive) | z-score [6]: 1.6 (inactive) | z-score [7]: 0.878 (inactive) | z-score [8]: 0.232 | composite z-score [9]: 0.109 | composite z-score [10]: -0.0485 (inactive) | composite z-score (XIP peptide (Xip251-270)): -0.462 | z-score [11]: -2.41 | z-score [12]: 2.65 (inactive) | z-score [13]: -0.53 (inactive) | z-score [14]: -0.23 (inactive)

C[N+](C)(C)CCCC[C@@H]1NC(=O)[C@H]2C[C@@H](C(=O)NCc3ccc(F)cc3)[C@@H](c3cccc(OCCO)c3)N2C1=O
z-score [1]: 0.523 | z-score [2]: -1.84 (inactive) | z-score [3]: 1.33 (inactive) | composite z-score [4]: -0.347 (inactive) | z-score [5]: -1.62 (inactive) | z-score [6]: 0.765 (inactive) | z-score [7]: 0.604 (inactive) | z-score [8]: -0.0523 | composite z-score [9]: 0.245 | composite z-score [10]: 1.61 (inactive) | composite z-score (XIP peptide (Xip251-270)): 0.675 | z-score [11]: 0.13 | z-score [12]: -1.22 (inactive) | z-score [13]: 0.06 (inactive) | z-score [14]: 0.274 (inactive)

CCOC(=O)C[C@H]1[C@H](OC(=O)c2ccccc2-c2ccccc2)[C@@H](NC(=O)C2CCCCC2)c2cc(OCCCO)ccc2N1C(=O)c1ccccc1
z-score [1]: -0.206 | z-score [2]: -0.686 (inactive) | z-score [3]: 0.609 (inactive) | composite z-score [4]: 0.684 (inactive) | z-score [5]: 1.33 (inactive) | z-score [6]: 2.32 (inactive) | z-score [7]: 1.37 (inactive) | z-score [8]: 0.737 | composite z-score [9]: -0.0351 | composite z-score [10]: -0.339 (inactive) | composite z-score (XIP peptide (Xip251-270)): 0.0325 | z-score [11]: -1.35 | z-score [12]: -3.05 (inactive) | z-score [13]: -0.319 (inactive) | z-score [14]: -0.0975 (inactive)

CN1CCC(CCCO)=CC1C1CC1 (stereo not given)
z-score [1]: 0.413 | z-score [2]: -0.821 (inactive) | z-score [3]: 1.18 (inactive) | composite z-score [4]: -1.13 (inactive) | z-score [5]: -1.57 (inactive) | z-score [6]: 0.887 (inactive) | z-score [7]: 0.611 (inactive) | z-score [8]: 0.63 | composite z-score [9]: 0.77 | composite z-score [10]: -0.289 (inactive) | composite z-score (XIP peptide (Xip251-270)): -0.5 | z-score [11]: -0.548 | z-score [12]: -1.63 (inactive) | z-score [13]: -0.734 (inactive) | z-score [14]: -0.684 (inactive)

O=C1c2ccccc2[C@](Cc2ccccc2I)(C(=O)O)[C@H](c2ccc(CO)cc2)N1C1CCCCC1
z-score [1]: -0.221 | z-score [2]: -1.14 (inactive) | z-score [3]: 1.8 (inactive) | composite z-score [4]: -0.0088 (inactive) | z-score [5]: -1.05 (inactive) | z-score [6]: 0.938 (inactive) | z-score [7]: 0.832 (inactive) | z-score [8]: 1.36 | composite z-score [9]: 0.0225 | composite z-score [10]: 1.87 (inactive) | composite z-score (XIP peptide (Xip251-270)): 0.734 | z-score [11]: -1.49 | z-score [12]: -2.96 (inactive) | z-score [13]: -0.225 (inactive) | z-score [14]: -0.395 (inactive)

C=CCC(OC(C)=O)[C@@H]1[C@@H](N(Cc2cc3ccccc3o2)C(=O)Cc2ccc(F)cc2)c2cc(OCCCO)ccc2N1C(=O)c1ccc(-c2ccccc2)cc1 (stereo not given in full)
z-score [1]: 1.13 | z-score [2]: -0.588 (inactive) | z-score [3]: -0.518 (inactive) | composite z-score [4]: -0.177 (inactive) | z-score [5]: -0.157 (inactive) | z-score [6]: 1.17 (inactive) | z-score [7]: 0.845 (inactive) | z-score [8]: 0.673 | composite z-score [9]: -0.332 | composite z-score [10]: -0.618 (inactive) | composite z-score (XIP peptide (Xip251-270)): -0.666 | z-score [11]: -0.0101 | z-score [12]: -1.04 (inactive) | z-score [13]: 0.0934 (inactive) | z-score [14]: 0.192 (inactive)

Cc1ccc(S[C@]2(C(=O)NCCN3CCOCC3)CC(=O)N(C3Cc4ccccc4C3)[C@@H]2c2ccc(CO)cc2I)cc1
z-score [1]: 0.0862 | z-score [2]: -5.55 (inactive) | z-score [3]: -1.48 (inactive) | composite z-score [4]: -0.24 (inactive) | z-score [5]: -2.62 (inactive) | z-score [6]: -0.0522 (inactive) | z-score [7]: -0.169 (inactive) | z-score [8]: -1.41 | composite z-score [9]: 0.194 | composite z-score [10]: 0.669 (inactive) | composite z-score (XIP peptide (Xip251-270)): 0.771 | z-score [11]: -0.861 | z-score [12]: -2.43 (inactive) | z-score [13]: 0.18 (inactive) | z-score [14]: 0.764 (inactive)

CCOC(=O)C[C@H]1[C@H](OC(=O)c2cc3ccccc3oc2=O)[C@@H](NC(=O)c2ccc3ccccc3c2)c2cc(OCCCO)ccc2N1C(=O)c1ccc2ccccc2n1
z-score [1]: 0.272 | z-score [2]: -2.13 (inactive) | z-score [3]: 0.0578 (inactive) | composite z-score [4]: -0.172 (inactive) | z-score [5]: -1.06 (inactive) | z-score [6]: 2.52 (inactive) | z-score [7]: 1.23 (inactive) | z-score [8]: -0.536 | composite z-score [9]: -0.0454 | composite z-score [10]: 0.227 (inactive) | composite z-score (XIP peptide (Xip251-270)): -0.333 | z-score [11]: -1.6 | z-score [12]: -1.06 (inactive) | z-score [13]: -0.0364 (inactive) | z-score [14]: 0.034 (inactive)
